This note sets out measurements from PubChem BioAssay.

The target in one test is Albumin (Bos taurus) (UniProt P02769). The test is described as follows: bovine serum albumin binders on microarray, profiling panel, artefact control for SMM control protein annotation, biochemical, small-molecule microarray, Alexa647 label, 635/667 nm fluorescence (AID 1118).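 Also: score merges 667 nm emission intensity and signal-to-noise per printed compound spot.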 The conditions noted are these: BSA-A647 binding, fluorescence 635 nm, higher = more signal.
Albumin (Bos taurus), sequence (P02769 whole entry, looked up): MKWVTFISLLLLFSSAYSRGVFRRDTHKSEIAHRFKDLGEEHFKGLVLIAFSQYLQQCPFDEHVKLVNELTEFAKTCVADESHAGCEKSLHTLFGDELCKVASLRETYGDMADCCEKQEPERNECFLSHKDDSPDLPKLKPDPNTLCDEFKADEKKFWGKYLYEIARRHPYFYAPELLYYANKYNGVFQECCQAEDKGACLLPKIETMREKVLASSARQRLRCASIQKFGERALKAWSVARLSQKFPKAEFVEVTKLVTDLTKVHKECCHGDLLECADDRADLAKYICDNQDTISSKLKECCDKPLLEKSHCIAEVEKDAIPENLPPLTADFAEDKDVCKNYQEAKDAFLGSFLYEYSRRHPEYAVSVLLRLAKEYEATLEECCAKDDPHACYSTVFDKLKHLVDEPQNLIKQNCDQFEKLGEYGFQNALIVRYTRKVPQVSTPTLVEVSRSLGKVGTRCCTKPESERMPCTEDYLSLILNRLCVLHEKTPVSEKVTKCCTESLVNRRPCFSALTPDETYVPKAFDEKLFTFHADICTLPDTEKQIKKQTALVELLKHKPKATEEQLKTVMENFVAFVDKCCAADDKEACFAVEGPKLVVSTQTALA
Test [1] in a line: small-molecule microarray binders of probe aXIP, primary screen, biochemical, NeuroSMM set, 635/667 nm fluorescence (AID 1119).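 Also: probe is the protein aXip251-270 applied at 1 µg/mL to compound-printed slides; binding of probe to printed compounds measured as 667 nm fluorescence plus signal to noise.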 The conditions noted are these: higher = more signal, called active from +8 up or from −8 down.
A short description of test [2]: small-molecule binders of probe aNOTCH3, primary screen, biochemical, small-molecule microarray, 635/667 nm fluorescence (AID 1120).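 Also: probe is a biotin-tagged antibody raised against NOTCH3 rather than NOTCH3 protein; score merges spot fluorescence near 667 nm with spot signal to noise.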 Particulars: higher = more signal.
Test [3] can be described thus: small-molecule binders of probe aNOTCH2, primary screen, biochemical, small-molecule microarray, 635/667 nm fluorescence (AID 1121).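 Also: score merges feature fluorescence read at 667 nm with its signal to noise.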 Particulars: higher = more signal.
Test [4] concerns the target Carbonic anhydrase 2 (Homo sapiens) (UniProt P00918). The test is described as follows: CAII small-molecule binders, profiling panel, biochemical, small-molecule microarray, Alexa647-labelled CAII (AID 1122). The conditions noted are these: CAII-A647 binding fluorescence, higher = more signal.
Test [5] can be described thus: COS7 lysate on small-molecule microarray, probe aHis, 635 nm (AID 1123).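 Also: z-score combines 667nm fluorescence intensity with signal-to-noise per printed compound spot.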 Particulars: COS7 cell lysate, fluorescence, higher = more signal.
Test [6] is described as follows: compound binding in COS7 lysate, probe aLAP1, primary screen, cell lysate, small-molecule microarray (AID 1124).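 Also: lysate comes from COS7 cells expressing LAP1 and is applied at 0.3 µg/mL; score merges spot fluorescence near 667 nm with signal-to-noise over triplicate slides.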 Particulars: probe aLAP1, fluorescence, higher = more signal.
Another test relates to Sam68 (KHDRBS1). The test is described as follows: Sam68 small-molecule binders, primary screen, biochemical, small-molecule microarray, 635 nm fluorescence (AID 1125).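 Also: score merges 667 nm channel intensity with signal to noise over triplicate slides.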 Particulars: small-molecule microarray binding, higher = more signal.
Test [7] relates to Chordin-like protein 2 (CHRDL2). The test is described as follows: CHRDL2 small-molecule binders, primary screen, biochemical, small-molecule microarray, 635 nm fluorescence (AID 1126).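 Also: printed compound slides probed with Chrdl2 protein at 4 µg/mL for 1 h at 4 C; score merges 667 nm emission intensity with signal to noise over three replicate slides.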 Particulars: small-molecule microarray binding, fluorescence 635 nm; higher = more signal.
Test [8] deals with Concanavalin-A (Canavalia ensiformis) (UniProt P02866). The test is described as follows: ConA small-molecule binders, primary screen, artefact control for SMM control protein annotation, biochemical, small-molecule microarray, Alexa647 label, 635 nm (AID 1127).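 Also: z combines 667 nm emission intensity with signal-to-noise across three replicate slides.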 Particulars: ConA-A647 binding fluorescence, higher = more signal.
Concanavalin-A (Canavalia ensiformis), sequence (P02866 whole entry, looked up): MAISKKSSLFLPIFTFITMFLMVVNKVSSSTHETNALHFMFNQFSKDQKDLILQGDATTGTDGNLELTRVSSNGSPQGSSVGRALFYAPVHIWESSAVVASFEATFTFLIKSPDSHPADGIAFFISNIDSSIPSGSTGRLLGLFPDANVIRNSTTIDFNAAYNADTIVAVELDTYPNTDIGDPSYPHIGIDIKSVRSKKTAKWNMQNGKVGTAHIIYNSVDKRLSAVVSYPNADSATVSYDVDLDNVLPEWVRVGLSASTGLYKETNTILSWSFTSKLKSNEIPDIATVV
Test [9] in a line: anti-His antibody binders, primary screen, artefact control for SMM control protein annotation, biochemical, small-molecule microarray, 635 nm fluorescence (AID 1128).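 Also: score merges feature fluorescence with signal-to-noise for each printed compound spot.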 Particulars: anti-His Alexa647 antibody binding, higher = more signal.
Test [10] has as its system Human papillomavirus type 1a E7 protein (residues 1-88). The test is described as follows: HPV1a E7 small-molecule binders, primary screen, biochemical, small-molecule microarray, residues 1-88, 635 nm (AID 1129). The conditions noted are these: small-molecule microarray binding, fluorescence 635 nm; higher = more signal.
Test [11] deals with Focal adhesion kinase 1 (Homo sapiens) (UniProt Q05397). The experiment in a line: small-molecule microarray binders of FAK, primary screen, biochemical, 635/667 nm fluorescence, BSA, DTT (AID 1130).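 Also: composite of spot emission at 667 nm and signal to noise over triplicate slides.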 Particulars: PTK2 binding, 635 nm fluorescence, higher = more signal.
Focal adhesion kinase 1 (Homo sapiens), sequence (Q05397 whole entry, looked up): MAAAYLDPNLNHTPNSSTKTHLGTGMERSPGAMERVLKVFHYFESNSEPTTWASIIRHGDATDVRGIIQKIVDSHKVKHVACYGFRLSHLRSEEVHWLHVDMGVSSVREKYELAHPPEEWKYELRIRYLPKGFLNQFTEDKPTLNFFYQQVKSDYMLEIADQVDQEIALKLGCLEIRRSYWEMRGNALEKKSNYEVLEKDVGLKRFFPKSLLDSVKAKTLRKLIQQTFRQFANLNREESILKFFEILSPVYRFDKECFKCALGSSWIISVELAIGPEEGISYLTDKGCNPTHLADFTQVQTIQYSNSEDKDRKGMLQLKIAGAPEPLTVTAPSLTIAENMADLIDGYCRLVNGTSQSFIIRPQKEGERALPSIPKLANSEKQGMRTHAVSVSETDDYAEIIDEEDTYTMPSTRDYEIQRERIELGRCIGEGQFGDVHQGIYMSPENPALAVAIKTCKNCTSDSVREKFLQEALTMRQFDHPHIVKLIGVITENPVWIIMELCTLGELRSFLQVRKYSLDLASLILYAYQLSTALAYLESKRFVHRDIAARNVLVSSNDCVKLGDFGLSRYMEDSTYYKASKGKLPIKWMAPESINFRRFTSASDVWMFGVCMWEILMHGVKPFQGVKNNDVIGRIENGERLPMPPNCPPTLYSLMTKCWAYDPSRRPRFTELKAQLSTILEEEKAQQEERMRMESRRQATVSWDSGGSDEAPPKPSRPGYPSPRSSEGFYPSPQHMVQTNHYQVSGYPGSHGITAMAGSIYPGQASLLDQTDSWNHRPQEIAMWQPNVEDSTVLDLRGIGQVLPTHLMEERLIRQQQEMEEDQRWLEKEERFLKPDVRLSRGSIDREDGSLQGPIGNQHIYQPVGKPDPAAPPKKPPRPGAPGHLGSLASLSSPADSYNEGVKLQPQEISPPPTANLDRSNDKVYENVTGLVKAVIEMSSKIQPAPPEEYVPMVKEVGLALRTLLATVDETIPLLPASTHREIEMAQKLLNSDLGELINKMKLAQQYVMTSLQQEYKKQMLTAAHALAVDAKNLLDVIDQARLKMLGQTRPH
For test [12], the system named is Fibrinogen (Alexa647-labelled). The experiment in a line: fibrinogen binders on compound microarrays, profiling panel, artefact control for SMM control-protein annotation, biochemical, small-molecule microarray, 635/667 nm fluorescence (AID 1131).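 Also: z-score merges 667 nm fluorescence with per-spot signal-to-noise over triplicate slides.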 The conditions noted are these: fibrinogen-A647 binding fluorescence, higher = more signal.
Test [13] has as its target Follistatin (Homo sapiens) (UniProt P19883). The test is described as follows: follistatin binders on small-molecule microarrays, primary screen, biochemical, small-molecule microarray, 635/667 nm fluorescence (AID 1132). Particulars: FST binding, 635 nm fluorescence, higher = more signal.
The target of test [14] is Fibroblast growth factor 2 (Homo sapiens) (UniProt P09038). The test is described as follows: FGF2 binders on small-molecule microarrays, primary screen, biochemical, small-molecule microarray, 635/667 nm fluorescence (AID 1133). The conditions noted are these: small-molecule microarray binding, FGF2, fluorescence 635/667; higher = more signal.
Fibroblast growth factor 2 (Homo sapiens), sequence (P09038 whole entry, looked up): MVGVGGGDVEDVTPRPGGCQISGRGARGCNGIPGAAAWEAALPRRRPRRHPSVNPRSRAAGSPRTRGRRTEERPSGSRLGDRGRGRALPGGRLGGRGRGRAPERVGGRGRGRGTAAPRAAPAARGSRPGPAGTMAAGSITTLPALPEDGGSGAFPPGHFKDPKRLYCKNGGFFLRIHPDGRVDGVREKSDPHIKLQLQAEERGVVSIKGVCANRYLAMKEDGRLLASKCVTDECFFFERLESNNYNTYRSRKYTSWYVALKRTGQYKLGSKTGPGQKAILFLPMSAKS
Test [15] is described as follows: mitochondrial membrane potential change in A549 cells, profiling panel, cell-based, JC-1 fluorescence, basal, 24 h, 100 nL (AID 1138).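 Also: A549 lung adenocarcinoma cells under basal conditions with no added stimulus; test concentration not given here.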 The conditions noted are these: higher = more signal.
The test system of another test is Lefty1. The experiment in a line: Lefty1 binders on small-molecule microarrays, primary screen, biochemical, small-molecule microarray, 635/667 nm fluorescence (AID 1139). The conditions noted are these: small-molecule microarray binding, fluorescence 635/667; higher = more signal.
Test [16] relates to wheat germ agglutinin (Triticum aestivum), Alexa647-labelled. The experiment in a line: wheat germ agglutinin binders on compound microarrays, profiling panel, artefact control for SMM control-protein annotation, biochemical, small-molecule microarray, 635/667 nm fluorescence (AID 1140).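 Also: score merges 667 nm feature emission with signal to noise over triplicate slides.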 Particulars: WGA-A647 binding, 635 nm fluorescence, higher = more signal.
For test [17], the target named is Luciferin 4-monooxygenase (Photinus pyralis) (UniProt P08659). The test is described as follows: firefly luciferase enzyme inhibitors, primary screen, biochemical, luminescence, purified enzyme, 2006 set (AID 1141).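 Also: cell-free assay with purified firefly luciferase at 100 ng per well in PBS; test concentration not given here.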 The conditions noted are these: SteadyGlo luminescence, 30 min, higher = more signal, called active from +8 up or from −8 down.
Luciferin 4-monooxygenase (Photinus pyralis), sequence (P08659 whole entry, looked up): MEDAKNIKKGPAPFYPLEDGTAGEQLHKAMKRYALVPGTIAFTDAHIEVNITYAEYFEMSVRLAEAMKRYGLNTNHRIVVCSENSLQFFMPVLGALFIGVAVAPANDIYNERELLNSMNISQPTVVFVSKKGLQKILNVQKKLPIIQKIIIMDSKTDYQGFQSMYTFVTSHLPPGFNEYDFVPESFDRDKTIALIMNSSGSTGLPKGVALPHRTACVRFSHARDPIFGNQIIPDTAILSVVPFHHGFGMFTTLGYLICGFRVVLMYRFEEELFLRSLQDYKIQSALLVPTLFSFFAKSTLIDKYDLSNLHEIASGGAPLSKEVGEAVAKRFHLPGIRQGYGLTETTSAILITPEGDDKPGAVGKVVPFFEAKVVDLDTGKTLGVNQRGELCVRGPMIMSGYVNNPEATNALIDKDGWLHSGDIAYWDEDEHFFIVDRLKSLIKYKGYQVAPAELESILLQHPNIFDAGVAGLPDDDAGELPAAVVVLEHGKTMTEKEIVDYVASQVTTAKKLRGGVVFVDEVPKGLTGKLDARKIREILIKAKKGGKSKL

The source made the active and inactive calls.

Follistatin (Homo sapiens), sequence (P19883 whole entry, looked up): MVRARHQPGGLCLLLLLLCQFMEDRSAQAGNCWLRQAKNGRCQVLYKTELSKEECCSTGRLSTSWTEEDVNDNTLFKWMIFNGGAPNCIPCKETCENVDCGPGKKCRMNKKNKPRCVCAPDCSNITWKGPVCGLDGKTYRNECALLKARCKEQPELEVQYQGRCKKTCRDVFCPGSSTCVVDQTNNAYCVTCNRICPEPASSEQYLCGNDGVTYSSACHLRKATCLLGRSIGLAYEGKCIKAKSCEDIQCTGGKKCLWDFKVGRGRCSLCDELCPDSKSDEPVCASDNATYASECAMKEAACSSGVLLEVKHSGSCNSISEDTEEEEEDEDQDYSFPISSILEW

`COCCOC(=O)N1C(=O)[C@@]2(c3cc(C#CC4(O)CCCCCC4)ccc31)[C@H](C(=O)Nc1nc3ccccc3s1)[C@H]1C(=O)O[C@H](c3ccccc3)[C@H](c3ccccc3)N1[C@@H]2c1ccccc1OCCO`: the composite z-score with Albumin (Bos taurus) was 0.306; in [2], -0.0647; in test [3], -0.162; in test [4], 0.598; in test [5] it was 1.73; in test [6], 0.233. For the same molecule, the composite z-score in the test with Sam68 (KHDRBS1) is 1.3; in [7], -0.0036; in test [8], 1.16; in [9], 2.46; in test [10], 1.2; in test [11] it was 0.823. The composite z-score in [12] came out at 0.981; in [13] it was 1.01; in [14], 1.37; with Lefty1, 0.581; in test [16], 1.08. The composite Z-score in test [1] was -0.129 (inactive). The z-score is -1.13 in test [15] and -3.04 (inactive) in test [17].

Take `C=CCOC(=O)[C@H]1[C@@H]2C(=O)O[C@@H](c3ccccc3)[C@@H](c3ccccc3)N2[C@@H](c2ccc(OCCOC(=O)[C@H]3C[C@H]4C(=O)N[C@@H](CCCCN(C)C)C(=O)N4[C@H]3c3cccc(OCCO)c3)cc2)[C@]12C(=O)Nc1ccc(I)cc12`: the composite z-score with Albumin (Bos taurus) was -0.427; in test [2], 0.0306; in [3] it was -0.154; in test [4], 0.228; in test [5], 0.986; in [6], -0.0143. Further, the composite z-score in the test with Sam68 (KHDRBS1) was 1.3; in test [7], 1.39; in test [8] it was 1.12; in test [9], 0.977; in [10], 1.18; in test [11], 0.205. Also, the composite z-score in test [12] came to 0.571; in [13], 1.35; in [14] it was 1.36; with Lefty1 it was 1.6; in test [16] it was 0.705. Besides, in test [1], the composite Z-score was 0.715 (inactive). Moreover, the z-score in [15] was -1.66; in test [17], -0.49 (inactive).

On to `C=CC[C@@]1(C(=O)N2CCCCC2)N=C(c2ccc(OCCCO)cc2)O[C@@H]1c1ccccc1CN=[N+]=[N-]`, for which the composite z-score with Albumin (Bos taurus) is 0.866; in test [2], 0.244; in test [3], -0.0505; in test [4] it was 0.671; in test [5], 3.13; in test [6], 1.06. Besides, the composite z-score in the test on Sam68 (KHDRBS1) is 1.29; in [7], -0.602; in test [8] it was 1.04; in test [9], 2.75; in test [10] it was 1.27; in test [11], 0.398. Further, the composite z-score came to 1.02 in test [12]; 1.37 in test [13]; 0.288 in test [14]; 0.484 with Lefty1; 0.768 in [16]. The composite Z-score in [1] is -0.166 (inactive). For the same molecule, the z-score in test [15] is -0.0114; in test [17], -1.37 (inactive).

With `[N-]=[N+]=Nc1ccccc1C[C@@]1(C(=O)N2CCCCC2)N=C(c2ccc(OCCCO)cc2)O[C@@H]1c1ccccc1N=[N+]=[N-]`, the composite z-score in the test with Albumin (Bos taurus) was 0.998; in test [2], 0.384; in test [3], 0.0564; in [4] it was 0.299; in [5], 1.33; in test [6] it was 0.158. Further, the composite z-score in the test on Sam68 (KHDRBS1) is 1.32; in [7], -0.501; in test [8], 1.12; in test [9] it was 2.17; in test [10], 1.19; in test [11], 0.362. In addition, the composite z-score in test [12] was 0.98; in test [13], 1.29; in test [14] it was 0.592; with Lefty1, -0.271; in test [16], 1.3. Also, the composite Z-score in test [1] was 0.203 (inactive). Also, the z-score was -1.21 in [15] and -2.39 (inactive) in test [17].

Turning to `CN(C)CCCCCCNC(=O)[C@@H]1C[C@@H]2C(=O)N3CCC[C@H]3C(=O)N2[C@@H]1c1ccc(O)cc1`, the composite z-score was -0.645 in the test with Albumin (Bos taurus); 0.488 in test [2]; 0.119 in [3]; 0.738 in test [4]; 2.77 in [5]; 1.47 in test [6]. Also, the composite z-score is 1.31 with Sam68 (KHDRBS1); 1.43 in test [7]; 1.16 in [8]; 3.06 in [9]; 1.11 in test [10]; -0.135 in test [11]. Further, the composite z-score in [12] was 0.539; in test [13] it was 1.47; in [14], 1.74; in the test on Lefty1, 1.72; in test [16], 0.758. In addition, the composite Z-score in test [1] was 2.74 (inactive). Also, the values for the z-score in test [15] and in test [17] were 0.334 and -0.934 (inactive), respectively.
